Inconclusive results are not listed. Active and inactive are the calls of the source. Calls come from the whole dose curve; as a rule, active = well fitted curve in the direction sought with a large enough effect; inconclusive = small, poorly fitted or top-dose-only effect, or another doubt; inactive = no such curve, though single readings can be large; an effect the other way counts as inactive or inconclusive.
Key:
[1] = target: Arylsulfatase A (Homo sapiens) (UniProt P15289); assay: qHTS screen for enhancers of Arylsulfatase A (ASA1): LOPAC Validation Assay (AID 720538)
Arylsulfatase A (Homo sapiens), sequence (P15289 whole entry, looked up): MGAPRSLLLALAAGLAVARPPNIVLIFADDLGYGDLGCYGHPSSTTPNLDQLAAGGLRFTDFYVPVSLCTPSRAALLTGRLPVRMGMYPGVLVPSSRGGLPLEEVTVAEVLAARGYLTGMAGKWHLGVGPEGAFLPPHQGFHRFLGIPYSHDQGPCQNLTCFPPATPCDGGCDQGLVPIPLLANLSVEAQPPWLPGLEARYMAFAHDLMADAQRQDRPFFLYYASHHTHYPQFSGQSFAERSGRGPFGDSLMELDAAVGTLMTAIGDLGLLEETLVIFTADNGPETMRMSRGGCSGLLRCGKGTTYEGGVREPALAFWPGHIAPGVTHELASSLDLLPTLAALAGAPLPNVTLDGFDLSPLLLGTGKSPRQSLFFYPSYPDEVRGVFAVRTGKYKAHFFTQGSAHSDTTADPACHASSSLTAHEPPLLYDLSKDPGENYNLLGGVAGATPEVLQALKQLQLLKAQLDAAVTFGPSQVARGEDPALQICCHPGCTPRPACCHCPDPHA
Procedure, shortened: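 SV40-transformed skin fibroblasts from an MLD patient (ASA-I179S) were treated with compounds for 48h at 37 degree C, then lysed with 0.5mM pNCS final substrate for 14h at room temperature; NaOH stop, fluorescence read (Ex=525 nm; Em=598 nm).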

[2] = qHTS for compounds that reverse cellular toxicity of Amyloid beta (A-beta) peptide in yeast: LOPAC Validation Assay (AID 720559)
Procedure, shortened: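 Yeast cells expressing toxic A-beta were combined with pinned compounds in growth medium and incubated 48 hr at 30 C. Growth was read as absorbance at 600 nm and normalized to DMSO and to an equimolar FeCl3/clioquinol positive control.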

[3] = qHTS for Activators of Parkin Expression: LOPAC Validation Assay (NLuc Reporter) (AID 720572)
Procedure, shortened: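 Neuronal cells with a Parkin promoter-driven FLuc/NLuc coincidence reporter were treated 24 h at 37 C in 7-point dose response (LOPAC). NLuc luminescence read after FLuc; signals normalized to DMSO and positive control (100%).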

[4] = qHTS for Activators of Parkin Expression: LOPAC Validation Assay (FLuc Reporter) (AID 720573)
Procedure, shortened: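 Neuronal cell line stably carrying FLuc/NLuc coincidence reporter under Parkin promoter; cells plated 24 h, then compounds added in 7-point dose response for 24 h at 37 C. FLuc luminescence read; normalized to DMSO and positive control (100%).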

[5] = target: Hexokinase-4 (Homo sapiens) + Glucokinase regulatory protein (Homo sapiens) (UniProt P35557+Q14397); assay: qHTS assay for inhibitors of recombinant human GCK-GKRP interaction: Diaphorase-coupled assay (AID 743205)
Hexokinase-4 (Homo sapiens) + Glucokinase regulatory protein (Homo sapiens), sequence (P35557 whole entry, looked up): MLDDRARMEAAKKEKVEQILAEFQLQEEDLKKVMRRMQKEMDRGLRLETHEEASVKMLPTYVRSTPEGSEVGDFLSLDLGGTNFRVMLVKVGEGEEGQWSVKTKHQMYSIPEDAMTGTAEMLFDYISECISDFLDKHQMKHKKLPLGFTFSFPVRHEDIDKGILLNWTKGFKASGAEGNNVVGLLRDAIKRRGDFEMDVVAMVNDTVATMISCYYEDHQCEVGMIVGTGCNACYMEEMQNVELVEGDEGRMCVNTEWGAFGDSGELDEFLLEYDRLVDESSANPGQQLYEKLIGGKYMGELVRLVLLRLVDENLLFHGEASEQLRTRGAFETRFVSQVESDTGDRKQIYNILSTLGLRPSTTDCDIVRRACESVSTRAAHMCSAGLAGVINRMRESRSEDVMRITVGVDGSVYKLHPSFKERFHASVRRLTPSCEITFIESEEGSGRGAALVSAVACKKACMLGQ
Hexokinase-4 (Homo sapiens) + Glucokinase regulatory protein (Homo sapiens), sequence (Q14397 whole entry, looked up): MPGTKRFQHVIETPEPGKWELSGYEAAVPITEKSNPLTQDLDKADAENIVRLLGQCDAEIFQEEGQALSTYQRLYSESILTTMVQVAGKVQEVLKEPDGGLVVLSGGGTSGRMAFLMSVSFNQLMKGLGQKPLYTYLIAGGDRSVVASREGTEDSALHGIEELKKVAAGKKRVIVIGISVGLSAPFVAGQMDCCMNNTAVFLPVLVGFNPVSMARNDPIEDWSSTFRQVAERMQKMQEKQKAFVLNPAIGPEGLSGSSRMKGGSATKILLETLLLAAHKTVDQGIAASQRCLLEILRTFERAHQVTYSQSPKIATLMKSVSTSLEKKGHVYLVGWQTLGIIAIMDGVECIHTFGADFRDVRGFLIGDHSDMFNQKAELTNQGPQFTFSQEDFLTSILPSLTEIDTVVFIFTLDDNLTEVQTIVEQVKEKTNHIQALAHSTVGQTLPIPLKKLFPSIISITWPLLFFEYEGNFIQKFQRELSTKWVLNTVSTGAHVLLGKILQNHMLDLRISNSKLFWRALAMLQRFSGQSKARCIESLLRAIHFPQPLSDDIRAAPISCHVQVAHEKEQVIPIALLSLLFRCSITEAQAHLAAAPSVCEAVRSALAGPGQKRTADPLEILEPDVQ
Procedure, shortened: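 GST-GCK (10 nM) with FLAG-GKRP (10 nM), 5 mM glucose and 0.4 mM ATP in pH 7.6 Hepes; compounds preincubated 20 min with substrate. G6PDH/diaphorase coupling converts resazurin to resorufin, read kinetically (ex 525/em 590 nm) for 30 min.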

Measured: Potency

C[C@@]1(C2CCCC2)Cc2cc(OCC(=O)O)c(Cl)c(Cl)c2C1=O
inactive: all assays above

Cc1nc(N=Nc2ccc(C(=O)O)cc2)c(COP(=O)(O)O)c(C=O)c1O
inactive: all assays above

CN1CCC2(CCN3CCc4c(oc5ccccc45)C3C2)N(C)C1=O (configuration not stated)
not listed: [3]
inactive: all other assays above

CCCCCCCCCCC(C)(C)C(=O)Nc1c(OC)cc(OC)cc1OC
inactive: all assays above

N[C@H](C(=O)O)[C@H](Cc1ccccc1)C(=O)O
inactive: all assays above

O=c1[nH]ccc2c(O)cccc12
inactive: all assays above

O=c1oc(Cl)c(Cl)c2ccccc12
inactive: [1] | [3] | [5]

C[C@H]1CC2C3CCC4=CC(=O)C=C[C@]4(C)[C@@]3(Cl)[C@@H](O)C[C@]2(C)[C@@]1(O)C(=O)CO (some centres not stated)
not listed: [3]
inactive: all other assays above

O=c1[nH]c(=S)[nH]c(-c2ccccc2)c1Cc1c(O)ccc2ccccc12
not listed: [3]
inactive: all other assays above

O=C(O)C1CN(CCCP(=O)(O)O)CCN1 (configuration not stated)
not listed: [3]
inactive: all other assays above

O[Si](CCCN1CCCCC1)(c1ccc(F)cc1)C1CCCCC1 (configuration not stated)
not listed: [3]
inactive: all other assays above

COc1cc(C(O)CO)ccc1O (configuration not stated)
not listed: [3]
inactive: all other assays above

— PubChem BioAssay (NCATS)
